Luc counter: counter-screen: inhibitors of Kinase-Glo firefly luciferase | Q27757 | Kinase-Glo luciferase, ATP luminescence, 8 min | Potency, µM (titrated, usually from 38.3 µM), for the others: at the highest dose activity change, negative = inhibition, most hits filed as inhibitors | 200,000 tested, 0.28% active | AID 1379; further: nearly all actives have a fitted effect of over 60% in size
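Compounds were added to a substrate mix at pH 7.2 (50 mM imidazole, 10 uM ATP, within the enzyme's linear range), followed by Kinase-Glo detection reagent; luminescence was measured after 8 minutes at ambient temperature.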
Tau ThT inhib: blocks human tau fibril formation measured by thioflavin T; Potency, µM (titrated, usually from 57.4 µM), without a hit: at the highest dose activity, negative = inhibition, most hits filed as inhibitors; 270,000 tested, 2.1% active; recombinant tau K18 P301L, heparin-induced fibrillization, ThT fluorescence; further: nearly all actives have a fitted effect of over 55% in size
Target sequence (P10636 561-689 P618L limits assumed): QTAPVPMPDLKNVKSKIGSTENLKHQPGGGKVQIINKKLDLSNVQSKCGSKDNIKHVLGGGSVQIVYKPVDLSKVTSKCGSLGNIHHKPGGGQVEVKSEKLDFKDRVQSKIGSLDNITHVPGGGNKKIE
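Fibril formation assay: tau K18 P301L at 15 uM with trace Alexa 594 label, heparin inducer 20 uM, pH 7 sodium acetate buffer, 37 C for 6 hr; endpoint ThT signal.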
Tau fluor counter: counter-screen for tau fibril formation inhibitors. Potency, µM (doses to about 57.7 µM), for inactives: top-dose activity change, negative = decrease. tau K18 P301L Alexa594 fluorescence, heparin fibrillization. 280,000 tested, 0.93% active; further: nearly all actives have a fitted effect of over 55% in size
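Human tau K18 P301L (15 uM unlabeled, 0.24 uM Alexa 594-labeled) in 100 mM sodium acetate pH 7 with 20 uM heparin, 6 hr at 37 C. ThT 30 uM added, 1 hr ambient; Alexa 594 FP and total fluorescence read at 555/632 nm.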
Tau FP inhib: blocks human tau fibril formation measured by polarization; P10636; K18 P301L tau heparin fibrillization, Alexa594 FP, 6 h; Potency, µM (titrated, usually from 57.7 µM), for inactives: at the top dose activity, negative = inhibition, actives largely listed as inhibitors; 280,000 tested, 0.39% active; further: nearly all actives have a fitted effect of over 55% in size
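Quantitative HTS format: compounds meet 15 uM recombinant K18 P301L tau and Alexa 594-tau tracer in 100 mM sodium acetate pH 7; 20 uM heparin triggers fibrillization at 37 C over 6 hr; FP gives the signal.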
NPSR antag: neuropeptide S receptor (human) antagonism, cAMP; Q6W5P4; CHO-NPSR cells, cAMP TR-FRET, antagonist mode; Potency, µM (top dose mostly 38.3 µM), without a hit: at the top dose activity change, negative = inhibition, usual class: inhibitors; 220,000 tested, 1% active; AID 1461; further: nearly all actives have a fitted effect of over 50% in size
Target sequence (Q6W5P4 whole entry, looked up): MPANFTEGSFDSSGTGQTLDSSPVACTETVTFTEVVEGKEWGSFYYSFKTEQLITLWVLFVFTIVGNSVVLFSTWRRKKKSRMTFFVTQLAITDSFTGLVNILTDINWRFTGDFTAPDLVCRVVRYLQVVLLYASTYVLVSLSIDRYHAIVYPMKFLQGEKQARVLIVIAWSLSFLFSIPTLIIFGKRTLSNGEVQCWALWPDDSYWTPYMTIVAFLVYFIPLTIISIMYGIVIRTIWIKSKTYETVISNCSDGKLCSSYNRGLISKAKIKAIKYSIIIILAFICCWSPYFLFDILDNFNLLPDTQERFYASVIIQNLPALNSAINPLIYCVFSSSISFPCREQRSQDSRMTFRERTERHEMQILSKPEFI
* marks the source's active call; other numbers are inactive results; u = inconclusive; x = no result given; [ ] = another dose, or the depositor's remark. Sampled rows, rich in hits. Any-hit rate of the full collection: about 3.3%. The call rests on the fitted dose curve; in most records, active means well fitted curve in the direction sought with a large enough effect; inconclusive means small, poorly fitted or top-dose-only effect, or another doubt; inactive means no such curve, though single readings can be large; an effect the other way counts as inactive or inconclusive. On the % scale 0 is the no-effect control and ±100 the full control effect; potency means the concentration at half of the fitted maximal effect.

SMILES | Luc counter | Tau ThT inhib | Tau fluor counter | Tau FP inhib | NPSR antag
CCOc1cc(/C=C/c2ccc3cccc([N+](=O)[O-])c3n2)ccc1O | -3% | 14µM* | u | 8% | -1%
COCCOC(=O)CSc1ncccc1-c1nc2cc(C)c(C)cc2[nH]1 | 13µM* | -14% | -28% | -7% | 29%
C(=C\c1ccccc1)/C=N/Nc1nc2ccccc2[nH]1 | x | 7.9µM* | u | 11% | 14%[46.1 µM]
COc1ccc(-c2noc(-c3ccc(NCc4ccco4)c([N+](=O)[O-])c3)n2)cc1 | x | 9% | -11% | -2% | x
COc1ccc(C(=O)c2sc3nc4c(c(C(F)(F)F)c3c2N)CN(C(C)=O)CC4)cc1OC | x | 14µM* | -10% | 4% | x
CC(=C\c1ccccc1)/C=C1/SC(=S)N(C(C(=O)O)C(C)C)C1=O (stereo unspecified) | 5% | 25µM* | -13% | -10% | -30%
O=C(Nc1cc(Oc2ccc(Cl)cc2)cc([N+](=O)[O-])c1)c1ccco1 | 1% | -7% | 7.1µM*[quencher] | -24% | -37%
COc1cccc(Cn2c(=O)c(C)nc3cnc(OCc4ccccc4)nc32)c1 | -2% | x | x | x | x
O=[N+]([O-])c1ccc(/C=N/n2cnc3ccccc32)s1 | 0% | 14µM* | 25µM*[quencher] | -12% | -13%
O=C(Nc1ccc2nc(SCC(=O)N3CCc4ccccc43)sc2c1)c1ccc(F)cc1 | x | u | -19% | u | x
CCCCNC(=O)C(c1ccc(OCC(=O)OC)c(C(=O)OC)c1)N(CCc1ccccn1)C(=O)CCCCCN1C(=O)NC(c2ccc(-c3ccccc3)cc2)C(C(=O)OCc2ccccc2)=C1C (stereo unspecified) | -3% | -8% | -1% | 3% | x
Cc1ccc(CN2C(=O)CNC2=S)cc1 | 4% | 5% | -1% | -3% | 1%
Nc1cccn2c(-c3ccc(Cl)cc3)cnc12 | -8% | u | u | 2% | 5%
CS(=O)(=O)c1ccc(S(=O)CC(=O)Oc2ccc(Cl)cc2)c([N+](=O)[O-])c1 (stereo unspecified) | 0% | 3.5µM* | -25% | u | -12%
COC(=O)c1nnc(C(=O)NCc2ccccc2)c2[nH]c3ccc(OC)cc3c12 | 0% | -21% | -7% | 4% | x
COc1ccc(-c2cn[nH]c2-c2ccc(OCc3ccccc3)cc2O)cc1 | x | -14% | 6.3µM*[quencher] | u | u
COC(=O)[C@@]1(C)CCC[C@@]2(C)c3ccc(O)c(C(C)C)c3CCC21 (stereo partly specified) | -4% | u | 16µM*[quencher] | -11% | x
CCOc1ccc(C2=C(C(C)=O)Sc3nnc(C)n3N2C(C)=O)cc1 | x | u | -17% | u | x
CCOCCc1nn2c(=O)cc(COC(=O)c3ccc(NC(=O)C4CCCCC4)cc3)nc2s1 | x | -6% | -13% | -1% | x
NS(=O)(=O)c1ccc(N=Nc2c(O)ccc3ccccc23)cc1 | -5% | 1.1µM* | -26% | 0% | -1%
Cc1[nH]c2ccc(C(=O)Nc3ccc(F)cc3)cc2c1C | x | 13µM* | 14µM*[quencher] | u | x
COc1cccc(N2C(=O)C(CC(=O)Nc3cccc(F)c3)N(C3CCCC3)C2=O)c1 (stereo unspecified) | x | 5% | -15% | -2% | x
COc1ccc(Nc2c3c(nc4ccc(NC(=O)c5ccc(F)cc5)cc24)CCCC3)cc1OC | x | 16µM* | u | 8% | x
O=C1N/C(=C\c2ccc(O)cc2)C(=O)c2ccccc21 | 13µM* | u | -28% | -4% | -10%[46.1 µM]
CCc1ccc(NC(=O)c2cc(S(=O)(=O)N3CCCCCC3)ccc2F)cc1 | x | 3% | -20% | -1% | x
SMILES | Luc counter | Tau ThT inhib | Tau fluor counter | Tau FP inhib | NPSR antag
COc1cc(N/N=C(\C)c2ccc(N)cc2)nc(-c2ccccc2)n1 | -3% | 16µM* | 14µM*[quencher] | 3% | -44%
Cc1cccc(Nc2nn3c(=O)c4cc5c(cc4nc3s2)OCO5)c1 | x | -16% | -13% | -7% | x
Oc1cccc2c(NC(=S)Nc3ccc(SC(F)F)cc3)cccc12 | 3% | 10µM* | 11µM*[quencher] | u | u
Cc1ccc(O)c(N=Cc2cccs2)c1 | -1% | 25µM* | u | u | 9%
O=[N+]([O-])c1cccc(/C=N/n2cnnc2)c1O | -2% | 16µM* | -5% | -12% | 1%
COc1cc(/C=C2\SC(=S)N(NC(=O)c3cccnc3)C2=O)ccc1O | x | x | -10% | 3% | -26%
COC(=O)C1=C(C(=O)OC)[C@@H]2N(C)c3ccc(OC)cc3[C@@]23C[C@@H](C(=O)OC)N(C(=O)c2cccs2)C3=N1 | -1%[7.66 µM] | 9%[11.5 µM] | 6%[11.6 µM] | 7%[11.6 µM] | x
Cc1nc(SCC(=O)Nc2ccccc2C(F)(F)F)c(C#N)c(C)c1CC(=O)c1ccc(Br)cc1 | -1% | -2% | -9% | -20% | 10µM*
COc1ccc2[nH]c(C)c(CCNC(=S)Nc3cccc(C)c3)c2c1 | -2% | u | 16µM*[quencher] | 15% | -30%
CCNc1nc(NC(C)C)nc(N(C#N)Cc2ccccc2)n1 | -1% | -4% | -4% | 1% | u
Cc1cccc(NC(=O)N2CC(=O)Nc3sc4c(c3C2c2ccccc2)CCCC4)c1C (stereo unspecified) | x | 0% | 3% | 6% | x
COc1ccccc1NC(=O)CCn1nc(-c2ccccc2OC)c2c(C)cc(C)nc21 | x | -12% | -8% | -2% | x
CC1(C)CC(=O)C2=C(C1)NC1=C(C(=O)c3ccccc31)C2c1ccc(O)cc1 (stereo unspecified) | -2% | 18µM* | u | 14% | -19%
CC1=C(C(=O)Nc2cccnc2)C(c2ccccc2Cl)n2nc(-c3ccccc3)nc2N1 (stereo unspecified) | x | -1% | -26% | -3% | x
COc1ccc(-c2nc(N/N=C(\C)c3ccc(O)cc3)c3ccccc3n2)cc1 | x | u | 20µM*[quencher] | 6% | 7%[7.67 µM]
COC(=O)c1c(NC(=O)Cc2coc3cc(C)cc(C)c23)sc2c1CCC2 | x | -12% | -16% | -17% | x
O=[N+]([O-])c1ccc(Nc2nc(N/N=C/c3cccc(F)c3)nc(N3CCCC3)n2)cc1 | 4% | u | u | -13% | -34%
COc1cccc(CNC(=O)N2CCC(CN3CCC(C)CC3)CC2)c1 | x | 6% | 0% | 0% | x
Cc1cc(O)c(C(C)C)cc1Cl | 4%[39.9 µM] | -3% | -3% | 3% | x
O=C1/C(=C\c2ccco2)SC(=S)N1Cc1ccccc1 | -1% | u | u | -3% | -16%[46.1 µM]
CCN=C1S/C(=C\c2ccc(-c3cccc(C(=O)O)c3)o2)C(=O)N1CC | 1% | 1% | 2% | 2% | -19%
